# Assay results reported in PubChem BioAssay AID1159580 (chemical genetic matrix, 2015).
# Among all 5,500 compounds or so, about 2,000 (36%) were called active. Not shown: some 18% with an inconclusive outcome. The list shows a part of the results. A number with no mark means an inactive call. Rule as the data show it: active = normalized growth mostly below about 0.91 (no sharp cut-off); inconclusive = no clear call, values can overlap the other calls; inactive = mostly above about 0.92.
# Assay: chemical genetic growth profiling, strain panel (AID 1159580);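 also: tested at 20 µM; growth read once vehicle control cultures reached saturation at 30 °C; 1 = growth at the plate median or of vehicle wells; lower values mean less growth of the strain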
# Details: growth OD
compound,measurement,setting,value
C=CCc1ccc(O)c(OC)c1,normalized growth,"S. cerevisiae deletion strains, locus YJL187C, strain SWE1, hits give low values",0.999
same,normalized growth,"S. cerevisiae deletion strains, locus YJR043C, strain POL32, hits give low values",0.913
same,normalized growth,"S. cerevisiae deletion strains, locus YJR066W, strain TOR1, hits give low values",0.973
same,normalized growth,"S. cerevisiae deletion strains, locus YJR075W, strain HOC1, hits give low values",0.885
same,normalized growth,"S. cerevisiae deletion strains, locus YKL009W, strain mrt4, hits give low values",0.998
same,normalized growth,"S. cerevisiae deletion strains, locus YKL068W, hits give low values",0.923 (active)
same,normalized growth,"S. cerevisiae deletion strains, locus YKL085W, strain MDH1 (second series), hits give low values",0.894 (active)
same,normalized growth,"S. cerevisiae deletion strains, locus YKL085W, strain MDH1, hits give low values",0.894 (active)
same,normalized growth,"S. cerevisiae deletion strains, locus YKL160W, strain elf1, hits give low values",1.02
same,normalized growth,"S. cerevisiae deletion strains, locus YKR001C, strain vps1, hits give low values",0.813 (active)
same,normalized growth,"S. cerevisiae deletion strains, locus YKR026C, strain gcn3, hits give low values",0.989
same,normalized growth,"S. cerevisiae deletion strains, locus YKR091W, strain srl3, hits give low values",0.992
same,normalized growth,"S. cerevisiae deletion strains, locus YLL001W, strain dnm1, hits give low values",1.02
same,normalized growth,"S. cerevisiae deletion strains, locus YLL026W, hits give low values",0.989
same,normalized growth,"S. cerevisiae deletion strains, locus YLL041C, strain sdh2, hits give low values",0.989
same,normalized growth,"S. cerevisiae deletion strains, locus YLR027C, strain aat2, hits give low values",0.99
same,normalized growth,"S. cerevisiae deletion strains, locus YLR039C, strain RIC1, hits give low values",0.605 (active)
same,normalized growth,"S. cerevisiae deletion strains, locus YLR058C, strain SHM2, hits give low values",0.949
same,normalized growth,"S. cerevisiae deletion strains, locus YLR102C, strain apc9, hits give low values",0.95
same,normalized growth,"S. cerevisiae deletion strains, locus YLR113W, strain HOG1, hits give low values",0.962
same,normalized growth,"S. cerevisiae deletion strains, locus YLR221C, strain rsa3, hits give low values",1.01
same,normalized growth,"S. cerevisiae deletion strains, locus YLR258W, strain gsy2, hits give low values",1.01
same,normalized growth,"S. cerevisiae deletion strains, locus YLR262C, strain YPT6 (second series), hits give low values",0.998
same,normalized growth,"S. cerevisiae deletion strains, locus YLR262C, strain YPT6, hits give low values",0.674
same,normalized growth,"S. cerevisiae deletion strains, locus YLR268W, strain sec22, hits give low values",1.01
same,normalized growth,"S. cerevisiae deletion strains, locus YLR320W, strain mms22, hits give low values",0.996
same,normalized growth,"S. cerevisiae deletion strains, locus YLR330W, strain CHS5, hits give low values",0.885 (active)
same,normalized growth,"S. cerevisiae deletion strains, locus YLR342W, strain FKS1 (second series), hits give low values",0.888
same,normalized growth,"S. cerevisiae deletion strains, locus YLR342W, strain FKS1, hits give low values",0.999
same,normalized growth,"S. cerevisiae deletion strains, locus YLR357W, strain rsc2, hits give low values",0.992
same,normalized growth,"S. cerevisiae deletion strains, locus YLR370C, strain arc18, hits give low values",0.997
same,normalized growth,"S. cerevisiae deletion strains, locus YLR371W, strain rom2, hits give low values",0.692 (active)
same,normalized growth,"S. cerevisiae deletion strains, locus YLR384C, strain iki3, hits give low values",0.991
same,normalized growth,"S. cerevisiae deletion strains, locus YLR418C, strain cdc73, hits give low values",0.799 (active)
same,normalized growth,"S. cerevisiae deletion strains, locus YML016C, strain PPZ1, hits give low values",0.91 (active)
same,normalized growth,"S. cerevisiae deletion strains, locus YML032C, strain rad52, hits give low values",0.93
same,normalized growth,"S. cerevisiae deletion strains, locus YML120C, strain ndi1, hits give low values",1.03
same,normalized growth,"S. cerevisiae deletion strains, locus YML124C, strain tub3, hits give low values",0.917 (active)
same,normalized growth,"S. cerevisiae deletion strains, locus YMR058W, strain fet3, hits give low values",1
same,normalized growth,"S. cerevisiae deletion strains, locus YMR078C, strain ctf18, hits give low values",0.917
same,normalized growth,"S. cerevisiae deletion strains, locus YMR125W, strain sto1, hits give low values",0.965
same,normalized growth,"S. cerevisiae deletion strains, locus YMR129W, hits give low values",0.984
same,normalized growth,"S. cerevisiae deletion strains, locus YMR205C, strain PFK2, hits give low values",0.995
same,normalized growth,"S. cerevisiae deletion strains, locus YMR223W, strain ubp8, hits give low values",0.936
same,normalized growth,"S. cerevisiae deletion strains, locus YMR231W, strain pep5, hits give low values",0.983
same,normalized growth,"S. cerevisiae deletion strains, locus YMR307W, strain GAS1, hits give low values",1
same,normalized growth,"S. cerevisiae deletion strains, locus YNL067W, strain RPL9B, hits give low values",0.97
same,normalized growth,"S. cerevisiae deletion strains, locus YNL071W, strain lat1, hits give low values",0.959
same,normalized growth,"S. cerevisiae deletion strains, locus YNL153C, strain GIM3, hits give low values",0.991
same,normalized growth,"S. cerevisiae deletion strains, locus YNL183C, strain NPR1, hits give low values",0.928
same,normalized growth,"S. cerevisiae deletion strains, locus YNL209W, strain ssb2, hits give low values",0.999
same,normalized growth,"S. cerevisiae deletion strains, locus YNL233W, strain BNI4, hits give low values",0.901
same,normalized growth,"S. cerevisiae deletion strains, locus YNL248C, strain rpa49, hits give low values",1
same,normalized growth,"S. cerevisiae deletion strains, locus YNL250W, strain rad50, hits give low values",0.924
same,normalized growth,"S. cerevisiae deletion strains, locus YNL271C, strain bni1, hits give low values",0.931
same,normalized growth,"S. cerevisiae deletion strains, locus YNL298W, strain CLA4, hits give low values",0.995
same,normalized growth,"S. cerevisiae deletion strains, locus YNL307C, strain MCK1, hits give low values",0.932
same,normalized growth,"S. cerevisiae deletion strains, locus YNL322C, strain KRE1 (second series), hits give low values",0.993
same,normalized growth,"S. cerevisiae deletion strains, locus YNR049C, strain mso1, hits give low values",0.988
same,normalized growth,"S. cerevisiae deletion strains, locus YNR052C, strain pop2, hits give low values",1.01
same,normalized growth,"S. cerevisiae deletion strains, locus YOL012C, strain htz1",0.778
same,normalized growth,"S. cerevisiae deletion strains, locus YOL147C, strain pex11, hits give low values",0.939
same,normalized growth,"S. cerevisiae deletion strains, locus YOR001W, strain rrp6, hits give low values",1.01
same,normalized growth,"S. cerevisiae deletion strains, locus YOR061W, strain CKA2, hits give low values",0.948
same,normalized growth,"S. cerevisiae deletion strains, locus YOR069W, strain VPS5, hits give low values",0.948
same,normalized growth,"S. cerevisiae deletion strains, locus YOR070C, strain gyp1, hits give low values",0.996
same,normalized growth,"S. cerevisiae deletion strains, locus YOR080W, strain dia2, hits give low values",0.989
same,normalized growth,"S. cerevisiae deletion strains, locus YOR083W, strain WHI5, hits give low values",1.04
same,normalized growth,"S. cerevisiae deletion strains, locus YOR106W, strain vam3, hits give low values",1.04
same,normalized growth,"S. cerevisiae deletion strains, locus YOR136W, strain idh2, hits give low values",0.992
same,normalized growth,"S. cerevisiae deletion strains, locus YOR144C, strain elg1, hits give low values",0.937
same,normalized growth,"S. cerevisiae deletion strains, locus YOR184W, strain ser1, hits give low values",0.973
same,normalized growth,"S. cerevisiae deletion strains, locus YOR231W, strain MKK1, hits give low values",0.982
same,normalized growth,"S. cerevisiae deletion strains, locus YOR265W, strain rbl2, hits give low values",0.999
same,normalized growth,"S. cerevisiae deletion strains, locus YOR270C, strain vph1, hits give low values",0.964
same,normalized growth,"S. cerevisiae deletion strains, locus YOR290C, strain snf2, hits give low values",0.986
same,normalized growth,"S. cerevisiae deletion strains, locus YOR316C, strain cot1, hits give low values",0.939
same,normalized growth,"S. cerevisiae deletion strains, locus YPL051W, strain arl3, hits give low values",1.02
same,normalized growth,"S. cerevisiae deletion strains, locus YPL078C, strain atp4, hits give low values",1.01
same,normalized growth,"S. cerevisiae deletion strains, locus YPL106C, strain sse1, hits give low values",0.948
same,normalized growth,"S. cerevisiae deletion strains, locus YPL240C, strain hsp82, hits give low values",0.993
same,normalized growth,"S. cerevisiae deletion strains, locus YPL256C, strain CLN2, hits give low values",0.973
same,normalized growth,"S. cerevisiae deletion strains, locus YPR119W, strain clb2, hits give low values",0.916 (active)
same,normalized growth,"S. cerevisiae deletion strains, locus YPR141C, strain kar3, hits give low values",0.879 (active)
same,normalized growth,"S. cerevisiae deletion strains, locus YPR163C, strain tif3, hits give low values",0.969
same,normalized growth,"S. cerevisiae deletion strains, locus YPR167C, strain met16, hits give low values",0.947
same,normalized growth,"S. cerevisiae deletion strains, strain wtn01, hits give low values",0.988
same,normalized growth,"S. cerevisiae strains, strain wild type, hits give low values",0.95
